# ADAM17 inh = ADAM17 inhibition, QFRET primary screen; recombinant ADAM17, EDANS/DABCYL FRET peptide cleavage; inhibition, % at 6.95 µM; 0.83% of 370,000 active; AID 720648;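 active = inhibition above the mean of compounds lying between control limits plus 3 SD, set per campaign, cut at about 8.5% in these data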;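 note: 0% = DMSO-only wells as the low control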
# PLC-beta3 inh = blocks human PLC-beta3 enzyme activity; Q01970; Purified PLC-beta3, fluorogenic substrate, fluorescence; inhibition, % at 12.2 µM; 0.18% of 370,000 active; in the data active = inhibition above about 11%;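 note: 0% = median of compound wells on plate and 100% = full blocker control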
# PLCg1 inh = inhibitors of human phospholipase C gamma1 | P19174 | purified PLC-gamma1, fluorogenic substrate, fluorescence | inhibition, % at 12.2 µM | 0.84% of 370,000 active | AID 720700; in the data active = inhibition above about 9.5%
# Target sequence (P19174 whole entry, looked up): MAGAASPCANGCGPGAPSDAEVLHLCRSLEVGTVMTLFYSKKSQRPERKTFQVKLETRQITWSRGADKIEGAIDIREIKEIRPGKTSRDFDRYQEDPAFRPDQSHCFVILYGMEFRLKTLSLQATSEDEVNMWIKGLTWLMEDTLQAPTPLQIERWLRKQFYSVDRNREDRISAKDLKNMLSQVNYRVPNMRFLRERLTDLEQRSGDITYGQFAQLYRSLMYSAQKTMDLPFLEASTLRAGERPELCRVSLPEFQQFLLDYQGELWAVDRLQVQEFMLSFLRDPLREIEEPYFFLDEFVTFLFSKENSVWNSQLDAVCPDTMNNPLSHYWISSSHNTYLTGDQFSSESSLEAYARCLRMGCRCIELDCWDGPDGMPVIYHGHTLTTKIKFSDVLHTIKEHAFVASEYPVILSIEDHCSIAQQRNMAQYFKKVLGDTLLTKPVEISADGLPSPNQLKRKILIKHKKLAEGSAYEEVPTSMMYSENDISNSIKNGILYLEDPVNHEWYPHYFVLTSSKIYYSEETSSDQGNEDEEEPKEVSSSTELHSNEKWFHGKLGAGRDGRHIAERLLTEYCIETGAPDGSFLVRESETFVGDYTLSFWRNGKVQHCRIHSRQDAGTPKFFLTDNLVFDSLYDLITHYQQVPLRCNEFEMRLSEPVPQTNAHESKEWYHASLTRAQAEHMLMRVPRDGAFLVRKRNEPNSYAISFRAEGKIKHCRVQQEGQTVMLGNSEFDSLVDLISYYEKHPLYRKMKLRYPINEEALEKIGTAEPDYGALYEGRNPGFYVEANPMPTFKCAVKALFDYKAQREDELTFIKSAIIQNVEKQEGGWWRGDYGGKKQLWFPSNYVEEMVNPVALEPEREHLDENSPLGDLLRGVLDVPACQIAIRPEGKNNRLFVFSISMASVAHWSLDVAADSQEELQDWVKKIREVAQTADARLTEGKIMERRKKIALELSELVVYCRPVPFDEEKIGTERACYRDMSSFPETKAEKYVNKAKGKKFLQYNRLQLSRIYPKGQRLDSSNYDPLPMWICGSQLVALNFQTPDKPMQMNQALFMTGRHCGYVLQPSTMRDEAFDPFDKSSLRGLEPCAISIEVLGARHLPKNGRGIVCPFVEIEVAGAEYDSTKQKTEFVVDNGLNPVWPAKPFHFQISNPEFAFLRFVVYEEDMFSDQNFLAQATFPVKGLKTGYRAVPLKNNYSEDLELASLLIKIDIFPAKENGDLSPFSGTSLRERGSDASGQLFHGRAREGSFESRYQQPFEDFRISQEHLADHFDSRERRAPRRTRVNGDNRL
# ADAM10 inh = inhibitors of human ADAM10. O14672. recombinant ADAM10, EDANS/DABCYL FRET peptide cleavage, 3 h. inhibition, % at 7 µM. 0.62% of 370,000 active. AID 720582;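 active = inhibition above a per-campaign cutoff equal to the mean of compounds falling between control-based bounds plus 3 SD, cut at about 20% in these data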;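 note: 0% = DMSO wells while the 100% control is not disclosed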
# proKLK7 act = proKLK7 (human) activation, primary screen; 0.9% of 370,000 active; activation, % at 7 µM; purified proKLK7, EDANS-DABCYL substrate fluorescence; 100% is mature enzyme control, 0% vehicle;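 active = activation above the mean of all tested compounds plus 3 SD, computed per campaign excluding outliers beyond control limits, cut at about 13% in these data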
# ADAM10 confirm = confirmation of inhibitors of human ADAM10; 1% of 2,100 active; ADAM10 QFRET peptide cleavage, EDANS fluorescence; inhibition, % at 6.95 µM; shares compounds with ADAM10 inh;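 active = inhibition above about 20% chosen separately for each screening run, limit read from the data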;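 note: 0% = DMSO wells and 100% = marimastat wells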
# ADAM17 ctr = inhibits human ADAM17 in ADAM10 exosite counter-screen | shares compounds with ADAM10 inh | ADAM17 QFRET peptide cleavage, EDANS fluorescence | inhibition, % at 6.95 µM | 0.5% of 2,100 active;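 active = mean triplicate inhibition above the solvent-only control wells' mean plus 3 SD, cut at about 12% in these data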;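 note: 0% = DMSO wells and 100% = marimastat wells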
# * marks the source's active call; other numbers are inactive results; / = not tested or not shown. Hits are enriched below; roughly 2.9% of the tested compounds scored in any of these assays.
SMILES,ADAM17 inh,PLC-beta3 inh,PLCg1 inh,ADAM10 inh,proKLK7 act,ADAM10 confirm,ADAM17 ctr
COc1cc([N+](=O)[O-])ccc1NC(=O)Cc1ccccc1,-5,4,2,-1,0,/,/
NS(=O)(=O)c1ccc(NC(=O)/C=C/c2ccc3c(c2)OCO3)cc1,-110,-225,-213,-380,-81,/,/
COC(=O)[C@H](C)NC(=O)[C@@H]1CC=C[C@@H]2CCN(CCc3ccccc3)C(=O)[C@@H]21,-1,-1,-3,-3,/,/,/
CCC(C(=O)Oc1c(C(C)C)cccc1C(C)C)c1ccccc1 (stereo not drawn),5,1,-1,79*,1,-1,0
Nc1cc(OC(=O)c2ccco2)nn1S(=O)(=O)c1ccc(F)cc1,1,1,1,60*,0,0,0
CC(C)(C)OC(=O)/C=C/[C@H](CCCCl)Sc1ccc(C(C)(C)C)cc1,7,8,0,18,0,/,/
Cn1nnc(NC(=O)c2ccc(C(C)(C)C)cc2)n1,-1,1,0,35*,-1,2,1
Cc1ccc(CNC(=O)c2cccc3c2C(=O)c2ccc(N4CCOCC4)cc2S3(=O)=O)cc1,1,-15,-7,7,-3,/,/
COC(=O)C1=C(C)N(C)C(=NCc2ccc3c(c2)OCO3)NC1c1ccccc1 (stereo not drawn),-3,1,2,-6,0,/,/
CC(C)(C)OC(=O)[C@H](Cc1ccccc1)NC(=O)c1nc[nH]c1C(=O)N1CCN(c2ccccc2)CC1,7,3,5,22*,0,5,2
O=c1nc(-c2ccccc2)c2cc(SC(F)F)ccc2[nH]1,-17,-215,-174,-70,10,/,/
Cc1ccccc1CN1CCN(C(=O)[C@H]2O[C@@H](n3cnc(C(N)=O)n3)[C@H](O)[C@@H]2O)CC1,-4,5,1,-12,1,/,/
CC(C)CNC(=O)c1cccc2c1-c1ccccc1C2=O,-1,-2,1,0,0,/,/
CCOC(=O)C1CCN(C(=O)Cn2cc(C(=O)c3ccco3)c3ccccc32)CC1,-4,2,-3,64*,0,4,2
COC(=O)[C@@]1(Cc2ccccc2)[C@H]2C(=O)N(C)C(=O)[C@H]2[C@H]2CN=C(SCc3ccc(C#N)cc3)N21,-1,0,-2,-17,0,/,/
CCN1Cc2nnn(Cc3ccccc3)c2-c2ccccc2S1(=O)=O,1,7,2,2,0,/,/
COC(=O)CN1C(=S)N(c2ccc(Cl)cc2)C(=O)C1CC(=O)Nc1ccc(Cl)cc1 (stereo not drawn),7,2,0,22*,0,4,1
NC(=O)C(c1ccc(Cl)cc1)c1ccc(Sc2ccc(Cl)cc2)nn1 (stereo not drawn),4,-1,1,23*,0,4,1
O=C(COc1ccc(S(=O)(=O)Nc2ccccc2)cc1)NCc1ccccn1,-3,-8,0,74*,0,-1,0
CNC(=S)N/N=C/c1cn(CCOc2ccc(OC)cc2)c2ccccc12,5,2,2,20*,-3,12,5
COc1ccc(-n2c(SCC(=O)NN=Cc3c(O)ccc4ccccc34)nnc2-c2ccc(C(C)(C)C)cc2)cc1,-4,0,0,-6,-1,/,/
COCC(=O)/C=C1\Sc2ccccc2N1C,-1,4,6,0,0,/,/
Cc1cccc(OCCC(=O)OCC(=O)N2c3ccccc3NC(=O)C2(C)C)c1,-2,2,1,0,0,/,/
C[C@@H]1[C@@H](O)C[C@@]2(C[C@H](O)c3cc(Cl)cc(Cl)c3O2)O[C@H]1c1ccccc1Cl,6,-1,1,26*,1,5,2
COc1ccc(Nc2nc(N)c([N+](=O)[O-])c(NC3CCCCC3)n2)cc1,6,-5,8,31*,1,6,2
SMILES,ADAM17 inh,PLC-beta3 inh,PLCg1 inh,ADAM10 inh,proKLK7 act,ADAM10 confirm,ADAM17 ctr
CC(C)Cc1ccc(C(C)C(=O)Nc2ccc(O)cc2)cc1 (stereo not drawn),5,-5,1,21*,0,1,1
N#CCC(CNc1ncc(C(F)(F)F)cc1Cl)OC(=O)c1cccc([N+](=O)[O-])c1 (stereo not drawn),8,1,4,21*,0,0,1
COC(=O)c1cnc(NC(=O)C2(C)CCN2C(=O)C(C)C)s1 (stereo not drawn),0,1,3,2,1,/,/
COc1cccc(C2c3[nH]c4ccccc4c3CCN2CCCn2cccn2)c1 (stereo not drawn),-8,-50,-48,-20,5,/,/
COc1ccccc1-c1cc(C(=O)N/N=C/C=C/c2ccccc2[N+](=O)[O-])c2ccccc2n1,8,0,2,20*,-1,8,2
C[C@@H]1CN([C@H](C)CO)C(=O)c2cc(NC(=O)Nc3ccc(C(F)(F)F)cc3)ccc2O[C@H]1CN(C)C(=O)Nc1ccc(F)cc1,8,-3,0,35*,1,8,2
COC(=O)C1=C(C)N(Cc2ccc(Cl)cc2)C(=S)NC1c1cccc(OC)c1 (stereo not drawn),7,-2,0,22*,0,4,2
COc1ccc(/C=N/NC(=O)Cc2csc(Nc3cccc(C(F)(F)F)c3)n2)c(OC)c1,6,-6,-4,25*,0,9,3
O=C1OCCN1C(=O)[C@H]1[C@H](c2ccc([N+](=O)[O-])cc2)C(c2ccccc2)=NN1c1ccccc1,8,-10,-4,24*,0,7,3
CCOc1ccc(/C=N/NC(=O)Cc2csc(Nc3cccc(C(F)(F)F)c3)n2)c(OCC)c1,8,-3,-4,20*,-2,12,3
CC(C)=CCC/C(C)=C/CNCC(=O)N1c2ccccc2[C@]2(C)C[C@@H]3C(=O)N(C/C=C(\C)CCC=C(C)C)CC(=O)N3[C@H]12,-3,-2,2,-5,1,/,/
CCC(C)N(C(=O)c1ccc(CNC(=O)c2cccc(Br)c2)cc1)C(C)CC (stereo not drawn),1,-2,-2,6,0,/,/
S=c1nc2ccccc2c2nc(-c3ccccc3)[nH]n12,2,0,4,21*,0,-3,-1
S=c1[nH]nc(CSc2nc3ccccc3s2)n1Cc1ccccc1,1,-2,-2,22*,0,-1,0

# High-throughput results: PubChem BioAssay, The Scripps Research Institute Molecular Screening Center
